Experimental data as given in PubChem BioAssay (EPA / NIEHS).
Calls of active or inactive are those of the source. Rule for the calls: active = hit-call score of the fitted dose curve at least 0.9, where 1 is the maximum; inactive = score below 0.9.

What was measured:
[1] = ATG_E_Box_CIS: Attagene CIS-FACTORIAL HepG2 Assay for human Enhancer Box (E-box) (AID 2282936); conditions: HepG2 E-box cis-reporter transcription, actives raise or lower the signal
Method in brief: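 In this cell-based setup, HepG2 cells bearing transfected promoter-driven reporter units were exposed to chemicals for 24 h; reporter transcripts were amplified, 6-FAM-labelled, cut with HpaI and sized by capillary electrophoresis.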

[2] = ATG_M_61_CIS: Attagene CIS-FACTORIAL HepG2 Assay for M61 Transcription Factor (Internal Marker) (AID 2282937); conditions: HepG2 Attagene CIS-FACTORIAL M61 internal marker reporter; actives raise or lower the signal
Method in brief: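 Human liver HepG2, transient MRTU transfection (cis promoter elements), 24 h compound. Total RNA → oligo(dT) RT → PCR → FAM label → HpaI → CE. Internal background marker; bidirectional fitting, DMSO = baseline.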

[3] = ATG_EGR_CIS: Attagene CIS-FACTORIAL HepG2 Assay for human Early Growth Response 1 (EGR1) (AID 2282938); conditions: HepG2 Attagene CIS-FACTORIAL EGR reporter mRNA; actives raise or lower the signal
Method in brief: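 Transient transfection of human HepG2 with multiple cis-regulated reporter units, chemical exposure 24 h, total RNA isolated. Reverse transcription, PCR, fluorescent labelling and capillary electrophoresis quantify reporter transcripts; activity fitted bidirectionally against DMSO.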

[4] = ATG_M_19_CIS: Attagene CIS-FACTORIAL HepG2 Assay for M19 Transcription Factor (Internal Marker) (AID 2282939); conditions: HepG2 Attagene CIS-FACTORIAL M19 internal marker reporter; actives raise or lower the signal
Method in brief: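 Chemical-treated HepG2 (24 h) with MRTU constructs; reporter transcripts detected by fluorescent RT-PCR fragment analysis on capillary electrophoresis. Internal background marker, DMSO as baseline.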

[5] = ATG_Ets_CIS: Attagene CIS-FACTORIAL HepG2 Assay for human Erythroblast Transformation Specific (ETS) (AID 2282941); conditions: HepG2 ETS cis-reporter transcription, actives raise or lower the signal
Method in brief: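 Cis-regulated reporter mRNA induction in HepG2 (transient transfection), 24 h exposure, RT-PCR plus capillary electrophoresis detection; DMSO serves as negative control and baseline.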

[6] = biological target: Hepatocyte nuclear factor 3-beta (Homo sapiens) (UniProt Q9Y261); experiment: ATG_FoxA2_CIS: Attagene CIS-FACTORIAL HepG2 Assay for human Forkhead box A2 (FOXA2) (AID 2282942); conditions: HepG2 cis-reporter transcription factor activity, 24 h; actives raise or lower the signal
Sequence of Hepatocyte nuclear factor 3-beta (Homo sapiens) (Q9Y261 whole entry, looked up): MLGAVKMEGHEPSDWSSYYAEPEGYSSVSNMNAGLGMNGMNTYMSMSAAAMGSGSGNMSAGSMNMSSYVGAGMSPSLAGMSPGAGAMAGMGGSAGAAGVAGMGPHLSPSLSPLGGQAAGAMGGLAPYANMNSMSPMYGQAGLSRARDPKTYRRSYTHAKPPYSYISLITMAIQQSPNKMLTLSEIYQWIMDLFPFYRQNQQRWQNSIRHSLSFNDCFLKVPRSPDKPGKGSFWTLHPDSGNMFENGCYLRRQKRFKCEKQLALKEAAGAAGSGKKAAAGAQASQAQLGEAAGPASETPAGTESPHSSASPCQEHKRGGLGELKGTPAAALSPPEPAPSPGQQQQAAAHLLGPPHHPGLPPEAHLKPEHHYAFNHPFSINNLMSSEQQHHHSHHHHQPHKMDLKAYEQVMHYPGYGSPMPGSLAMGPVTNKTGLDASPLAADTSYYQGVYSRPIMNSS
Method in brief: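 Transient MRTU transfection of HepG2 liver cells; 24 h treatment; total RNA → oligo(dT) RT → PCR → FAM primer extension → HpaI cut → CE. Bidirectional fit vs DMSO.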

[7] = ATG_FoxO_CIS: Attagene CIS-FACTORIAL HepG2 Assay for human Forkhead box O (FoxO) (AID 2282943); conditions: HepG2 Attagene cis-reporter, FoxO element, mRNA; actives raise or lower the signal
Method in brief: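 HepG2 cells transiently transfected with cis-element-driven reporter units report endogenous FoxO activity. After 24 h chemical exposure, reporter mRNA quantified by RT-PCR, fluorescent labeling, HpaI digestion and capillary electrophoresis; bidirectional fit versus DMSO.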

[8] = ATG_GATA_CIS: Attagene CIS-FACTORIAL HepG2 Assay for human GATA Binding Protein (AID 2282944); conditions: HepG2 GATA cis-element reporter, Attagene multiplex mRNA; actives raise or lower the signal
Method in brief: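 Transfected cis-reporter HepG2 cells were treated with chemicals for 24 hours. Total RNA was then converted to cDNA, amplified with reporter-specific primers and analysed by fluorescent capillary electrophoresis, using DMSO-treated wells as baseline.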

[9] = ATG_GLI_CIS: Attagene CIS-FACTORIAL HepG2 Assay for human Zinc Finger Protein GLI1 (AID 2282945); conditions: HepG2, Attagene cis-factorial reporter mRNA, GLI element; actives raise or lower the signal
Method in brief: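 Transiently transfected HepG2 cells report endogenous transcription factor activity via cis-element-driven reporter units. After 24 h compound exposure, reporter mRNA was measured by RT-PCR with capillary electrophoresis; bidirectional fitting against DMSO baseline.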

[10] = biological target: Bile acid receptor (Homo sapiens) (UniProt Q96RI1); experiment: ATG_IR1_CIS: Attagene CIS-FACTORIAL HepG2 Assay for human Nuclear Receptor Subfamily 1 Group H Member 4 (NR1H4), IR1 submotif (AID 2282946); conditions: IR1 reporter transcription, actives raise or lower the signal
Sequence of Bile acid receptor (Homo sapiens) (Q96RI1 whole entry, looked up): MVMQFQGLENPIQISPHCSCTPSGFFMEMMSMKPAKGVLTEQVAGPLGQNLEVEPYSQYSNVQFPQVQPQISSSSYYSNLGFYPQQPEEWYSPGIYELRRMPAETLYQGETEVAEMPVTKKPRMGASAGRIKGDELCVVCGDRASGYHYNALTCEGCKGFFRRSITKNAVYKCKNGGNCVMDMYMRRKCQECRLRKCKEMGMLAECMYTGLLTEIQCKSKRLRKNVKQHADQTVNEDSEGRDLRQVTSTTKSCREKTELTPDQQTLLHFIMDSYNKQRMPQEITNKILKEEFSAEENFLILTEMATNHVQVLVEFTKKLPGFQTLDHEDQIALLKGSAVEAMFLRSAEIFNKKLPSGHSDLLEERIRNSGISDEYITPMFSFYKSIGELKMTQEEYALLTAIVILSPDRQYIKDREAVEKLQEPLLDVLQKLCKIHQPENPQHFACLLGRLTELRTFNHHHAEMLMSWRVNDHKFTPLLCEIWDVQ
Method in brief: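 Fluorescence of capillary-separated, HpaI-digested RT-PCR reporter products gave IR1-element mRNA induction in HepG2 cells 24 h after dosing. Endogenous transcription factors drove the cis-regulated reporters; activity was fitted bidirectionally against DMSO.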

[11] = ATG_GRE_CIS: Attagene CIS-FACTORIAL HepG2 Assay for human Glucocorticoid Response Elements (GRE) (AID 2282947); conditions: HepG2 GRE cis-reporter, Attagene multiplex mRNA; actives raise or lower the signal
Method in brief: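 Fluorescence intensity of reporter-specific cDNA fragments, separated by capillary electrophoresis, provides the signal. Constructs carry cis-regulating promoters in transiently transfected HepG2 liver cells; 24 h incubation; fitting is bidirectional against DMSO.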

[12] = ATG_ISRE_CIS: Attagene CIS-FACTORIAL HepG2 Assay for human Interferon Regulatory Factor 1 (IRF1) binding to an Interferon-Stimulated Response Element (ISRE) (AID 2282948); conditions: HepG2 ISRE cis-reporter (Attagene), mRNA transcription readout; actives raise or lower the signal
Method in brief: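 Multiplexed mRNA reporter readout in human liver HepG2 cells: cis-element-driven reporters transfected, compound added for 24 h, transcripts amplified, fluorescently labelled and sized by capillary electrophoresis; curve fitting bidirectional against DMSO.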

[13] = ATG_M_32_CIS: Attagene CIS-FACTORIAL HepG2 Assay for M32 Transcription Factor (Internal Marker) (AID 2282949); conditions: HepG2 Attagene cis-factorial M32 reporter, mRNA; actives raise or lower the signal;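 note: background control marker of the multiplexed CIS panel rather than a real target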
Method in brief: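 HepG2 transfectants (cis-regulated reporter transcription units) dosed 24 h. Reporter mRNA by RT-PCR plus CE, analysed as gain or loss relative to DMSO.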

[14] = ATG_M_06_CIS: Attagene CIS-FACTORIAL HepG2 Assay for M06 Transcription Factor (Internal Marker) (AID 2282950); conditions: HepG2 Attagene CIS-FACTORIAL M06 internal marker reporter; actives raise or lower the signal
Method in brief: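 Cells (HepG2, transiently carrying cis-driven reporter units) receive chemical for 24 h before RNA isolation. Reporter cDNA is PCR-amplified, FAM-labelled by primer extension, HpaI-digested and sized on a capillary analyser.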

[15] = biological target: Hypoxia-inducible factor 1-alpha (Homo sapiens) (UniProt Q16665); experiment: ATG_HIF1a_CIS: Attagene CIS-FACTORIAL HepG2 Assay for human Hypoxia Inducible Factor 1 (HIF1A) (AID 2282951); conditions: HepG2 Attagene cis-factorial HIF1a reporter transcription; actives raise or lower the signal
Sequence of Hypoxia-inducible factor 1-alpha (Homo sapiens) (Q16665 whole entry, looked up, the tested form may be a part): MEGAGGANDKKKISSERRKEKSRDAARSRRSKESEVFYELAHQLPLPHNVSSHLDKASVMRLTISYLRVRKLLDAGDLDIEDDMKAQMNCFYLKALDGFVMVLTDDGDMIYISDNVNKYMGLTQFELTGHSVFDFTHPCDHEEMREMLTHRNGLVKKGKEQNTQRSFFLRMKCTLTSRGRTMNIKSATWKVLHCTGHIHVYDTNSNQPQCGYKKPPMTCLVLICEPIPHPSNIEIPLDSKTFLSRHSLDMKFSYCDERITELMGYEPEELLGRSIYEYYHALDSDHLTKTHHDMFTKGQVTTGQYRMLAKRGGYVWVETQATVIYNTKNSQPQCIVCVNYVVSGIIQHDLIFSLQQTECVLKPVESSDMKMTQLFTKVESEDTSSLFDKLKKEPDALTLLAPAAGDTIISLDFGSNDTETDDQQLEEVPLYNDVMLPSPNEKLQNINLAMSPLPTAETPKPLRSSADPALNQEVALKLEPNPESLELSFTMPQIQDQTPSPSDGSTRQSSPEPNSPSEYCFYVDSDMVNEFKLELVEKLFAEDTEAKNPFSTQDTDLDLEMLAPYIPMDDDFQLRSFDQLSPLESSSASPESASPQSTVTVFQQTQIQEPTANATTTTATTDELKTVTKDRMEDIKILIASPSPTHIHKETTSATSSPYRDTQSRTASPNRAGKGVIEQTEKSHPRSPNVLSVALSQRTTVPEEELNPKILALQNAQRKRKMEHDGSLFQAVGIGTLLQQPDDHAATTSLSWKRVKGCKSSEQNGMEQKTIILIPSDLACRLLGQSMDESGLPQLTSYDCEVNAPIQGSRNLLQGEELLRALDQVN
Method in brief: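 Transient MRTU transfection of human HepG2 liver cells, 24 h compound treatment, then total RNA isolation, oligo(dT) reverse transcription, PCR amplification, fluorescent labelling and capillary electrophoresis of reporter fragments. Gain or loss relative to DMSO.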

[16] = biological target: Hepatocyte nuclear factor 6 (Homo sapiens) (UniProt Q9UBC0); experiment: ATG_HNF6_CIS: Attagene CIS-FACTORIAL HepG2 Assay for human Hepatocyte Nuclear Factor 6 (HNF6) (AID 2282952); conditions: HepG2 Attagene cis-factorial HNF6 reporter transcription; actives raise or lower the signal
Sequence of Hepatocyte nuclear factor 6 (Homo sapiens) (Q9UBC0 whole entry, looked up): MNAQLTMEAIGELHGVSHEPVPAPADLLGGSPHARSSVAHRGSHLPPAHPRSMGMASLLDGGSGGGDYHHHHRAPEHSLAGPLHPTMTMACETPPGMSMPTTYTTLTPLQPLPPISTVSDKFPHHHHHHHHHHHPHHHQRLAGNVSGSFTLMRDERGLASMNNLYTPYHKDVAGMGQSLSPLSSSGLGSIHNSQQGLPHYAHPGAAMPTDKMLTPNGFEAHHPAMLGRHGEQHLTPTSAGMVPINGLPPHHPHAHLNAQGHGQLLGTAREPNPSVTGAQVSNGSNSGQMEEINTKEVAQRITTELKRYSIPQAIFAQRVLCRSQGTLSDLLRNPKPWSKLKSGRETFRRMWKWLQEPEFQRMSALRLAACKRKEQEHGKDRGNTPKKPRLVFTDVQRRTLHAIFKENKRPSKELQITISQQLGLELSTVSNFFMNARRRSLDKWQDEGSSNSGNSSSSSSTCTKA
Method in brief: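 Activity values derive from bidirectional fitting against DMSO of reporter mRNA levels, measured by capillary electrophoresis of labelled RT-PCR products from HepG2 cells exposed 24 h.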

[17] = biological target: Heat shock factor protein 1 (Homo sapiens) (UniProt Q00613); experiment: ATG_HSE_CIS: Attagene CIS-FACTORIAL HepG2 Assay for human Heat Shock Transcription Factor 1 (HSE) (AID 2282953); conditions: HepG2 HSE cis-reporter, Attagene RNA transcription; actives raise or lower the signal
Sequence of Heat shock factor protein 1 (Homo sapiens) (Q00613 whole entry, looked up): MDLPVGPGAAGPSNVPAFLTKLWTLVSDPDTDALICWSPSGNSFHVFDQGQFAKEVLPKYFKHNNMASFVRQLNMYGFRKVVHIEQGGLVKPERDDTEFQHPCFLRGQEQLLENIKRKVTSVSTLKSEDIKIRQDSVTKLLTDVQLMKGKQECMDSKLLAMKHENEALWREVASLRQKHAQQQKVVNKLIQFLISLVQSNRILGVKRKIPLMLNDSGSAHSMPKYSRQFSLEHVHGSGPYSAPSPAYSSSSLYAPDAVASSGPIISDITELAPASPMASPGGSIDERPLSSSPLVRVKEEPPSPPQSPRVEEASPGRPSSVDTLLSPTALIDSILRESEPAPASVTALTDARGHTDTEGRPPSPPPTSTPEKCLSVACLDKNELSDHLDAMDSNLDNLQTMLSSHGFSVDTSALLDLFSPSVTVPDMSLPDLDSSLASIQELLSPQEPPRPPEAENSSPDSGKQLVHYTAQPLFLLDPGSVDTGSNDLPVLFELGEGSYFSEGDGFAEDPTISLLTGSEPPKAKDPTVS
Method in brief: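 Liver-derived HepG2 cells carry transiently introduced multiple reporter units governed by cis promoters. Reporter RNA measured 24 h post-dose through reverse transcription, PCR amplification, fluorescent labelling and capillary electrophoresis, normalised to DMSO.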

[18] = ATG_MRE_CIS: Attagene CIS-FACTORIAL HepG2 Assay for human Metal Responsive Element (MRE) (AID 2282954); conditions: HepG2 MRE cis-reporter transcription, Attagene multiplex; actives raise or lower the signal
Method in brief: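 Measured here is mRNA induction from an MRE cis-element reporter in HepG2 after 24 h, quantified by fluorescence of labelled RT-PCR products on capillary electrophoresis; gain- and loss-of-signal fits use DMSO as baseline.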

[19] = ATG_ERE_CIS: Attagene CIS-FACTORIAL HepG2 Assay for Estrogen Response Element (ERE) (AID 2282940); conditions: HepG2 ERE cis-reporter, Attagene RNA transcript; actives raise or lower the signal
Method in brief: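 Human liver cells (HepG2) bearing transiently transfected, promoter-regulated reporter units were exposed 24 h. Reporter mRNA induction was detected by capillary electrophoresis of labelled RT-PCR products and fitted bidirectionally to DMSO.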

[20] = ATG_PBREM_CIS: Attagene CIS-FACTORIAL HepG2 Assay for human Phenobarbital-responsive Enhancer Module (PBREM) (AID 2282955); conditions: HepG2 PBREM cis-reporter, Attagene multiplexed transcription; actives raise or lower the signal
Method in brief: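 Endogenous transcription factors in human liver HepG2 cells drive a PBREM cis-element reporter, whose transcript level after 24 h treatment is quantified by RT-PCR with capillary electrophoresis; activity fitted in both directions against DMSO.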

Measured: outcome

Cc1ccc(N)c(S(=O)(=O)O)c1
not listed: [19] | [20]
inactive: all other assays above

Cc1c(Cl)cccc1[N+](=O)[O-]
not listed: [19] | [20]
inactive: all other assays above

OCC#CCO
not listed: [19] | [20]
inactive: all other assays above

CCCCC1(COC(=O)CCC(=O)O)C(=O)N(c2ccccc2)N(c2ccccc2)C1=O
not listed: [10] | [11] | [15] | [16] | [20]
inactive: all other assays above

O=C(O)c1cccnc1C(=O)O
not listed: [9] | [10] | [11] | [15] | [20]
inactive: all other assays above

NC(=S)NNC(N)=S
not listed: [19] | [20]
inactive: all other assays above

Cc1ccc(S(N)(=O)=O)cc1
not listed: [19] | [20]
inactive: all other assays above

C1=CC2C3C=CC(C3)C2C1 (stereo not drawn)
not listed: [19] | [20]
inactive: all other assays above

CC1(C)O[C@@H]2[C@@H](CO[C@@]3(COS(N)(=O)=O)OC(C)(C)O[C@@H]23)O1
not listed: [10] | [11]
inactive: all other assays above

CN(C)c1ccncc1
not listed: [10] | [11]
inactive: all other assays above

CCCC(O)C(O)CO (stereo not drawn)
not listed: [19] | [20]
inactive: all other assays above

CC1(C)COCN1
not listed: [19]
inactive: all other assays above

O=C(Nc1ccc2c(O)c(N=Nc3ccc(N=Nc4ccc(S(=O)(=O)O)cc4)cc3)c(S(=O)(=O)O)cc2c1)c1ccccc1
not listed: [10] | [11] | [16]
inactive: all other assays above

CCCC(C)C(O)CC (stereo not drawn)
not listed: [19] | [20]
inactive: all other assays above

CCCOCCO
not listed: [19]
inactive: all other assays above

CC(C)c1ccccc1O
not listed: [19] | [20]
inactive: all other assays above
